# Compound activity: PubChem, several laboratories
# Hits are enriched below; roughly 3.7% of the tested compounds scored in any of these assays.
# PfHsp90 yeast 2: reduces growth (ATP signal) of yeast expressing P. falciparum Hsp90; S. cerevisiae expressing PfHsp90, BacTiter-Glo ATP, 48 h; yeast lacking PDR1 and PDR3 efflux regulators; inhibition, % at 9.4 µM; actives 0.32% (n = 310,000);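 active = every replicate shows inhibition above about 80%, whatever the replicate mean, limit read from the data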;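 also: 0% = DMSO neutral controls and 100% = 20 µM radicicol positive controls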
# tim23-1 inh: growth inhibitors of tim23-1 mutant yeast; S. cerevisiae tim23-1 growth, BacTiter-Glo luminescence, 24 h; inhibition, % at 20 µM; actives 1.3% (n = 330,000); AID 463212;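 active = growth inhibition of the mutant yeast at or above 50%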;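 also: temperature-sensitive mutant grown at 25 °C; plate controls were DMSO-treated mutant yeast for no effect and medium wells lacking yeast for full effect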
# tim10-1 inh: tim10-1 yeast growth inhibition. inhibition, % at 20 µM. actives 2.2% (n = 330,000). S. cerevisiae tim10-1 ts strain growth, BacTiter-Glo, 24 h. AID 463190;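 active = inhibition of at least 40%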;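 also: mutant grown at 25 °C; 0% = DMSO wells with yeast and 100% = wells holding no yeast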
# TIM10 inh: TIM10 yeast growth inhibition; S. cerevisiae TIM10 strain growth, BacTiter-Glo luminescence, 24 h; inhibition, % at 10 µM; actives 1.4% (n = 330,000); AID 463195;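 active = inhibition of 40% or more at the single tested concentration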;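 also: wild-type TIM10 isogenic control strain grown at permissive 25 °C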
# Rce1 inh: yeast Ras-converting enzyme inhibition | yeast membranes, quenched prenylated peptide cleavage fluorescence | Q03530 | calls only | actives 0.27% (n = 290,000);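 active = fall in fluorescence gain of 50% or more versus controls, with final raw signal at or below 3038400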;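 also: plate controls were neutral control wells for no effect and wells lacking membranes for full effect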
# Target sequence (Q03530 whole entry, looked up): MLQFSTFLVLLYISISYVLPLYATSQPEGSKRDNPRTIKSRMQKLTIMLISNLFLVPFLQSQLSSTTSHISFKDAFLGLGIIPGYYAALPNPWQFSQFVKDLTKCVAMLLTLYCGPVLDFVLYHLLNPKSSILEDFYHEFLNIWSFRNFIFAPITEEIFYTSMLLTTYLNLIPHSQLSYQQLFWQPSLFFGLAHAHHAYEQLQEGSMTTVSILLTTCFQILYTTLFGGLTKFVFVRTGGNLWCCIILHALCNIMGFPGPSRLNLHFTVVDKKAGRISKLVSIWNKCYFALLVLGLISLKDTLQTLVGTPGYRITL
# tim10-1 confirm: tim10-1 yeast growth inhibition, confirmed; AID 463213; shares compounds with tim10-1 inh; S. cerevisiae tim10-1 ts strain growth, BacTiter-Glo, 24 h; inhibition, % at 20 µM; actives 56% (n = 7,400);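 active = inhibition of yeast growth at or above a set limit in either of two repeat tests at 20 µM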;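 also: tim10-1 mutant grown at permissive 25 °C to find synthetic lethal compounds; 0% = DMSO yeast wells and 100% = medium wells without yeast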
# TIM10 conf: confirmation of TIM10 yeast growth inhibitors. shares compounds with TIM10 inh. S. cerevisiae tim10 strain growth, BacTiter-Glo luminescence, 24 h. inhibition, % at 10 µM. actives 63% (n = 4,600). AID 463215;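 active = inhibition of yeast growth at or above a set limit in either of two replicates at 10 µM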;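 also: this counterscreen used the strain with wild-type TIM10; 0% = yeast with DMSO and 100% = medium wells lacking yeast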
# tim23-1 confirm: confirmation of tim23-1 mutant yeast growth inhibitors; shares compounds with tim23-1 inh; actives 83% (n = 4,400); inhibition, % at 20 µM; S. cerevisiae tim23-1 growth, BacTiter-Glo luminescence, 24 h;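 active = inhibition above about 39% in either of two replicate wells at 20 µM, limit read from the data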;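 also: temperature-sensitive tim23-1 mutant grown at 25 °C; 0% = DMSO wells with yeast and 100% = medium wells without yeast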
# Starred values were filed as active, the others as inactive; i = inactive; . = no result given.
SMILES,PfHsp90 yeast 2,tim23-1 inh,tim10-1 inh,TIM10 inh,Rce1 inh,tim10-1 confirm,TIM10 conf,tim23-1 confirm
COc1ccc(C(=O)NNC(=O)COc2ccc(Cl)cc2)c(OC)c1,14.4,4.3,1.5,2.7,i,.,.,.
Cc1c(-n2c(O)c(C3=c4ccccc4=NC3=O)sc2=O)c(=O)n(-c2ccccc2)n1C,-10.1,-12.9,-7.0,-0.9,i,.,.,.
CCSc1nc2ccccc2n1C(=O)/C=C/c1ccc(OC)c(OC)c1,13.8,50.8*,57.8*,39.3,i,44.3*,.,54.4*
O=C(CN1CC(c2ccccc2)CC1=O)N/N=C/c1cc(Br)ccc1O (configuration not stated),-17.3,56.1*,41.3*,34.2,i,22.4,.,50.3*
COc1ccc(-c2coc3cc(O)cc(O)c3c2=O)cc1,17.3,68.5*,53.0*,23.1,i,37.0*,.,63.5*
Nc1cc2c(cc1Br)-c1c(C(=O)O)cccc1C2O (configuration not stated),-5.9,.,.,.,.,.,.,.
O=C(N/N=C/c1cc(Br)c(Br)o1)c1ccc2c(c1)OCCO2,3.9,53.5*,65.0*,56.6*,i,53.4*,59.0*,80.1*
O=C(c1cccs1)N(C(=O)c1cccs1)c1ccc(Br)cn1,-7.9,75.3*,41.6*,63.3*,i,30.9*,50.2*,62.0*
CC(C)(C)C1C/C(=C/c2ccccn2)C(=O)/C(=C/c2ccccn2)C1 (configuration not stated),99.9*,68.2*,65.7*,68.7*,i,70.3*,74.6*,27.0
COc1cccc(N2CCN(CC(=O)Nc3nc(C)c(C(=O)N(C)C)s3)CC2)c1,15.2,10.3,8.8,-7.0,i,.,.,.
CSc1ccc(CN(C)C(=O)c2cc(=O)[nH]c3ccccc23)cc1,3.3,6.0,6.4,4.5,i,.,.,.
O=C(NC(=S)NC1CCCCC1)c1ccccc1[N+](=O)[O-],-14.7,62.8*,45.4*,21.0,i,25.7,.,48.5*
O=C(CSc1ccccc1)NNC(=O)c1ccccc1O,2.6,15.3,16.0,14.8,i,.,.,.
Oc1[nH]c2ccc(Br)cc2c1N=Nc1ccc(C(F)(F)F)cn1,-34.7,-5.6,35.0,30.6,i,.,.,.
O=C(/C=C/c1ccc(F)cc1)c1ccccc1Br,58.6,62.2*,47.1*,43.9*,i,63.6*,63.5*,58.0*
Cc1ccc(SCCNS(=O)(=O)c2ccc3c(c2)OCCO3)cc1,-39.3,55.5*,52.4*,51.1*,i,42.4*,-6.0,52.6*
CC1CCN(CC(=O)NC2CCCCC2)CC1,12.4,-5.4,2.5,1.4,i,.,.,.
O=C(Oc1ccccc1/C=C\C(=O)c1cc2ccccc2o1)c1ccccc1,14.4,50.4*,47.2*,49.9*,i,41.5*,30.9*,48.9*
COc1ccc2oc(C(=O)NNC(=O)c3ccc(F)cc3)c(C)c2c1,-20.0,-4.0,-15.1,-4.0,i,.,.,.
Cc1cccc(/C(N)=N/OC(=O)CCCc2ccccc2)c1,-9.7,59.5*,61.3*,53.1*,i,57.5*,45.2*,59.0*
CC(=O)N1CCCC(N2CCN(c3cccc(C(F)(F)F)c3)CC2)C1 (configuration not stated),1.8,0.8,-22.9,-4.2,i,.,.,.
Cc1ccc(NC(=Nc2ccc(Br)cc2)N2CCOCC2)cc1C,-7.1,-54.4,-146.6,-50.0,i,.,.,.
COc1ccccc1C/C(N)=N/OC(=O)/C=C/c1ccccc1,-13.5,75.2*,53.2*,82.9*,i,32.6*,82.8*,76.2*
O=C(C1CCC(=O)N(C2CCCC2)C1)N1CCN(Cc2cccc(Cl)c2)CC1 (configuration not stated),2.2,-3.9,7.2,1.6,i,.,.,.
COc1ccc(S(=O)(=O)Cc2ccc(C(=O)NC3CC3)o2)cc1,19.4,-0.9,-14.2,0.5,i,.,.,.
SMILES,PfHsp90 yeast 2,tim23-1 inh,tim10-1 inh,TIM10 inh,Rce1 inh,tim10-1 confirm,TIM10 conf,tim23-1 confirm
CN(C)c1nc(N/N=C/c2ccccc2O)nc(Nc2ccc(F)cc2)n1,16.3,58.6*,47.3*,18.8,i,37.5*,.,67.0*
CC1CCCCC1NC(=O)/C(C#N)=C/c1ccccc1F (configuration not stated),120.9*,83.8*,88.9*,85.4*,i,86.8*,88.4*,83.9*
Cc1ccc(C(=O)/C=C/c2ccc(F)cc2)o1,7.7,18.2,11.6,12.0,i,.,.,.
O=C(Nc1cccc(Cl)c1)c1ccc(Cn2cc(Cl)cn2)cc1,18.0,68.4*,59.9*,73.3*,i,47.0*,16.9,76.0*
COc1cccc(-c2cc(C(F)(F)F)n3ncc(C(=O)O)c3n2)c1,4.9,-8.9,-5.1,-4.7,i,.,.,.
COc1cc(S(=O)(=O)N(C)C2CCCCC2)c(C)cc1C,-6.4,.,.,.,i,.,.,.
Nc1nc(=S)c2[nH]cnc2[nH]1,-8.6,-1.8,-10.7,8.4,.,.,.,.
Cc1ccc2c(c1)c(C1=c3ccccc3=NC1=O)c(O)n2C,1.4,52.1*,50.1*,41.2*,i,33.3*,50.3*,64.3*
CC(C)CC(NC(=O)C(CO)NC(=O)C1CCC(=O)N1)C(N)=O (configuration not stated),-16.6,-0.9,10.3,4.3,i,.,.,.
Cc1ccc2c3c1C(=O)C(=O)N3C(C)(C)CC2C (configuration not stated),5.7,30.7,27.3,22.0,i,.,.,.
CN(Cc1ccc(F)cc1)C(=O)c1cc(COc2ccc(-n3cncn3)cc2)on1,-3.9,59.4*,52.6*,40.8*,i,37.5*,34.8*,43.2*
CCOc1ccc(S(=O)(=O)N/N=C(\C)c2ccc3c(c2)OCO3)cc1,16.9,27.4,16.4,7.5,i,.,.,.
COC(=O)N/N=C/c1ccc([N+](=O)[O-])o1,-10.1,22.3,20.0,6.4,i,.,.,.
COc1cc(/C=C/c2sc3ccccc3[n+]2CCCS(=O)(=O)[O-])ccc1O,45.8,51.5*,45.2*,31.1,i,43.9*,.,50.0*
COc1c(OC(C)=O)c(=O)n2c3ccccc3c3ccnc1c32,-8.3,83.0*,70.1*,72.6*,i,63.6*,80.0*,66.6*
Cc1ccccc1CC(=O)Nc1ccc2c(C)cc(=O)oc2c1,-47.7,6.9,-15.0,-3.6,i,.,.,.
CCn1c(SCC(=O)N/N=C/c2ccc(OC)c(OC)c2)nc2ccccc21,-23.6,21.6,4.0,15.9,i,.,.,.
C#Cc1cccc(NC(=O)c2ccc(Cl)cc2Cl)c1,15.8,68.0*,53.5*,58.5*,i,42.5*,52.2*,61.2*
